{"source": "PubChem BioAssay (NCATS)", "note": "Active and inactive are the calls of the source. Unless noted, calls follow the shape of the dose curve; as a rule, active = well fitted curve in the direction sought with a large enough effect (not every such curve was filed as active); inconclusive = small, poorly fitted or top-dose-only effect, or effect the other way, or another doubt; inactive = no such curve, though single readings can be large or run the other way.", "data": [{"target": "Pyruvate kinase (Leishmania mexicana) (UniProt Q27686)", "sequence (Q27686 2-499 E452W)": "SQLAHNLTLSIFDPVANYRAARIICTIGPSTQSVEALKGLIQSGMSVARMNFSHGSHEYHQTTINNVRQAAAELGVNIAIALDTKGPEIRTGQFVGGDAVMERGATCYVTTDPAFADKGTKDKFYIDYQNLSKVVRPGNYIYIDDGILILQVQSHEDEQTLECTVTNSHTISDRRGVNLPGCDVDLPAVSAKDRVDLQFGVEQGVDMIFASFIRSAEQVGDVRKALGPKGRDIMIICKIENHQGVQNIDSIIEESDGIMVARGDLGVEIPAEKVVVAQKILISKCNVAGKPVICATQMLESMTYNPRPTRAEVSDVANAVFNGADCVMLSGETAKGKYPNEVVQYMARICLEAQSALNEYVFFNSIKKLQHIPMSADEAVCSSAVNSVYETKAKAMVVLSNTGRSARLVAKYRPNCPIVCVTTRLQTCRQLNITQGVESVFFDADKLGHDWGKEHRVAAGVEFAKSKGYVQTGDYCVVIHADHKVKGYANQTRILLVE", "experiment": "qHTS Validation Assay for Inhibitors of Leishmania Mexicana Pyruvate Kinase (AID 945; active = well fitted inhibition curve with a large enough effect)", "details": "purified L. mexicana pyruvate kinase, enzyme activity, E451W mutant enzyme; series mostly up to 57.5 µM", "method_in_brief": "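Mutant LmPYK (E451W), 0.2 nM, plus 0.5 mM PEP and 0.1 mM ADP in 50 mM imidazole pH 7.2 containing 0.01% Tween 20 and 0.05% BSA. Incubated 1 h at room temperature; luminescence via PKLight, normalized to DMSO.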", "values": [{"smiles": "CCN(CC)CCOC(=O)C1(C2CCCCC2)CCCCC1", "outcome": "inactive"}, {"smiles": "Cc1cc(N)c2ccccc2[n+]1CCCCCCCCCC[n+]1c(C)cc(N)c2ccccc21", "outcome": "inactive"}, {"smiles": "COC(=O)C1=C(C)NC(C)=C(C(=O)OC)C1c1ccccc1[N+](=O)[O-]", "outcome": "inactive"}]}, {"target": "Pyruvate kinase PKM (Homo sapiens) (UniProt P14618)", "sequence (P14618 whole entry, looked up)": "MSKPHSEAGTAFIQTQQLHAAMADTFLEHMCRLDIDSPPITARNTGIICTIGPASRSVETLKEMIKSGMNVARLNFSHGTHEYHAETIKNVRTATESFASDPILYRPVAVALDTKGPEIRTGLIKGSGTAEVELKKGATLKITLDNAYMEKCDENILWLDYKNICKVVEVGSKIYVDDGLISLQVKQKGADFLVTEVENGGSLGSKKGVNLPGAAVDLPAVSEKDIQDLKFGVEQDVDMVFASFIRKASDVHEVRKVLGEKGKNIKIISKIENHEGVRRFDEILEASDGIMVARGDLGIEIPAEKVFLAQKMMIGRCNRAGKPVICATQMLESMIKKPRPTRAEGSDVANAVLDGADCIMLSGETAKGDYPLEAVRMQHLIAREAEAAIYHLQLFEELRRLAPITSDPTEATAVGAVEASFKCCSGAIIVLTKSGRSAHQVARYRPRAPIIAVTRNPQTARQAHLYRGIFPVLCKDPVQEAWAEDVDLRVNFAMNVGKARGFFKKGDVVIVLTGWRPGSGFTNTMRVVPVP", "experiment": "qHTS Assay for Activators of Human Muscle Pyruvate Kinase (AID 954)", "details": "purified human muscle pyruvate kinase, luciferase-coupled luminescence, 1 h; series mostly up to 57.5 µM", "method_in_brief": "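Purified human PKM2 (0.1 nM) with 0.5 mM PEP (Km) and 0.1 mM ADP in 50 mM imidazole pH 7.2, KCl, MgCl2, 1 h at room temperature; ATP formed read by coupled luciferase luminescence. Normalized to no-enzyme/110 uM thiadiazolimine inhibition; 0.3 nM enzyme column for activation.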", "values": [{"smiles": "CCN(CC)CCOC(=O)C1(C2CCCCC2)CCCCC1", "outcome": "inactive"}, {"smiles": "Cc1cc(N)c2ccccc2[n+]1CCCCCCCCCC[n+]1c(C)cc(N)c2ccccc21", "outcome": "inactive"}, {"smiles": "COC(=O)C1=C(C)NC(C)=C(C(=O)OC)C1c1ccccc1[N+](=O)[O-]", "outcome": "inactive"}]}]}
